Experimental data as given in PubChem BioAssay (EPA / NIEHS).
The source made the active and inactive calls. The calls were made as follows: active = hit-call score of the fitted dose curve at least 0.9, where 1 is the maximum; inactive = score below 0.9.

Experiments:
[1] = read-out: Tumor necrosis factor receptor superfamily member 6 (Homo sapiens) (UniProt P25445); experiment: LTEA_HepaRG_FAS: Life Technologies and Expression Analysis (LTEA) Assay for Fas cell surface death receptor (FAS) using HepaRG (AID 2283447); conditions: mRNA level, 48 h; actives raise or lower the signal
Procedure, shortened: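 Differentiated human HepaRG cells, pre-cultured 48 h, were exposed in duplicate for 48 h to 8-point half-log concentrations (top 100 uM, 0.5% DMSO) in serum-free induction medium; FAS mRNA measured by qRT-PCR, normalized to ACTB/GAPDH/POLR2A, bidirectional fit versus DMSO.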

[2] = read-out: Fatty acid synthase (Homo sapiens) (UniProt P49327); experiment: LTEA_HepaRG_FASN: Life Technologies and Expression Analysis (LTEA) Assay for Fatty Acid Synthase (FASN) using HepaRG (AID 2283448); conditions: mRNA level, 48 h; actives raise or lower the signal
Procedure, shortened: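 HepaRG, 48 h exposure, 8-pt half-log series top 100 uM, 0.5% DMSO vehicle, duplicates. Readout: FASN transcript by Fluidigm qRT-PCR; housekeeping-normalized; bidirectional curve fit vs DMSO baseline.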

[3] = read-out: Cyclin D2 (CCND2), CCND2 (gene 894); experiment: LTEA_HepaRG_CCND2: Life Technologies and Expression Analysis (LTEA) Assay for Cyclin D2 (CCND2) using HepaRG (AID 2283449); conditions: mRNA level, 48 h; actives raise or lower the signal;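 also: CCND2 transcript measured by TaqMan qRT-PCR and normalised to three housekeeping genes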
Procedure, shortened: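 In this HepaRG study, an eight-point concentration series (max 100 uM, 0.5% DMSO) is applied for 48 h. CCND2 mRNA change is derived by qRT-PCR normalised to ACTB, GAPDH and POLR2A.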

[4] = read-out: Cyclin Dependent Kinase Inhibitor 1A (CDKN1A), CDKN1A (gene 1026); experiment: LTEA_HepaRG_CDKN1A: Life Technologies and Expression Analysis (LTEA) Assay for Cyclin Dependent Kinase Inhibitor 1A (CDKN1A) using HepaRG (AID 2283450); conditions: mRNA level, 48 h; actives raise or lower the signal
Procedure, shortened: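 Differentiated human HepaRG cells, pre-cultured 48 h, were exposed in duplicate for 48 h in serum-free induction medium to eight half-log concentrations up to 100 uM (0.5% DMSO). CDKN1A mRNA was measured by qRT-PCR, normalized to ACTB/GAPDH/POLR2A, bidirectionally fitted versus DMSO.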

[5] = read-out: Cyclin D1 (CCND1), CCND1 (gene 595); experiment: LTEA_HepaRG_CCND1: Life Technologies and Expression Analysis (LTEA) Assay for Cyclin D1 (CCND1) using HepaRG (AID 2283451); conditions: mRNA level, 48 h; actives raise or lower the signal;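 as to AC50: TaqMan qRT-PCR transcript level normalised to ACTB GAPDH and POLR2A housekeeping genes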
Procedure, shortened: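 Differentiated human HepaRG cells in serum-free induction medium were exposed 48 h to eight half-log concentrations up to 100 uM in 0.5% DMSO; mRNA quantified by TaqMan qRT-PCR, normalized to ACTB, GAPDH, POLR2A, fitted bidirectionally versus DMSO.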

[6] = read-out: catalase (CAT), CAT (gene 847); experiment: LTEA_HepaRG_CAT: Life Technologies and Expression Analysis (LTEA) Assay for catalase (CAT) using HepaRG (AID 2283452); conditions: mRNA level, 48 h; actives raise or lower the signal;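 as to AC50: TaqMan qRT-PCR signal normalized to ACTB GAPDH and POLR2A housekeeping genes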
Procedure, shortened: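 Differentiated HepaRG cells in serum-free induction medium were dosed 48 h in duplicate, eight half-log concentrations from 100 uM in 0.5% DMSO. Transcript measured by TaqMan qRT-PCR, normalised to ACTB/GAPDH/POLR2A, fitted bidirectionally against DMSO.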

[7] = read-out: flavin-containing dimethylaniline monooxygenases 3 (FMO3), FMO3 (gene 2328); experiment: LTEA_HepaRG_FMO3: Life Technologies and Expression Analysis (LTEA) Assay for flavin-containing dimethylaniline monooxygenases 3 (FMO3) using HepaRG (AID 2283453); conditions: mRNA level, 48 h; actives raise or lower the signal;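 as to AC50: FMO3 transcript by TaqMan qRT-PCR normalized to ACTB GAPDH and POLR2A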
Procedure, shortened: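 Eight-point concentration-response in serum-free HepaRG cultures (top 100 uM, 0.5% DMSO, 48 h). Read-out: FMO3 mRNA level normalized to three endogenous control genes, fitted bidirectionally versus vehicle.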

[8] = read-out: Cytochrome P450 (CYP1A1), CYP1A1 (gene 1543); experiment: LTEA_HepaRG_CYP1A1: Life Technologies and Expression Analysis (LTEA) Assay for Cytochrome P450 (CYP1A1) using HepaRG (AID 2283454); conditions: mRNA level, 48 h; actives raise or lower the signal
Procedure, shortened: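 Differentiated HepaRG cells in serum-free induction medium were exposed in duplicate for 48 h to eight half-log concentrations up to 100 uM in 0.5% DMSO. CYP1A1 mRNA was quantified by TaqMan qRT-PCR, normalized to ACTB, GAPDH and POLR2A.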

[9] = read-out: CFLAR gene, CFLAR (gene 8837); experiment: LTEA_HepaRG_CFLAR: Life Technologies and Expression Analysis (LTEA) Assay for CFLAR gene using HepaRG (AID 2283455); conditions: mRNA level, 48 h; actives raise or lower the signal
Procedure, shortened: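 Gain- or loss-of-signal changes in CFLAR transcript were fitted bidirectionally relative to 0.5% DMSO. Cells (HepaRG, duplicate wells) were dosed for 48 h across eight half-log concentrations topping at 100 uM; quantitation by TaqMan qRT-PCR.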

[10] = read-out: growth arrest and DNA damage 45 (GADD45A), GADD45A (gene 1647); experiment: LTEA_HepaRG_GADD45A: Life Technologies and Expression Analysis (LTEA) Assay for growth arrest and DNA damage 45 (GADD45A) using HepaRG (AID 2283458); conditions: mRNA level, 48 h; actives raise or lower the signal
Procedure, shortened: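 HepaRG, 48 h exposure, 8 conc. (top 100 uM, half-log steps), 0.5% DMSO vehicle, duplicates. Read-out: qRT-PCR mRNA level, housekeeping-normalized (ACTB/GAPDH/POLR2A). Curves fit bidirectionally vs DMSO baseline.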

[11] = read-out: Forkhead box O3 (FOXO3), FOXO3 (gene 2309); experiment: LTEA_HepaRG_FOXO3: Life Technologies and Expression Analysis (LTEA) Assay for Forkhead box O3 (FOXO3) using HepaRG (AID 2283459); conditions: mRNA level, 48 h; actives raise or lower the signal
Procedure, shortened: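 Gene-expression endpoint: FOXO3 transcript level by qRT-PCR in HepaRG cultures treated 48 h with chemicals up to 100 uM (half-log, 0.5% DMSO vehicle).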

[12] = read-out: ABC Transporter (ABCB1), ABCB1 (gene 5243); experiment: LTEA_HepaRG_ABCB1: Life Technologies and Expression Analysis (LTEA) Assay for ABC Transporter (ABCB1) using HepaRG (AID 2283460); conditions: mRNA level, 48 h; actives raise or lower the signal
Procedure, shortened: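 Human liver HepaRG line treated 48 h with up to 100 uM compound (eight half-log points, 0.5% DMSO); ABCB1 mRNA change fitted bidirectionally against DMSO controls.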

[13] = read-out: growth arrest and DNA damage 45 (GADD45B), GADD45B (gene 4616); experiment: LTEA_HepaRG_GADD45B: Life Technologies and Expression Analysis (LTEA) Assay for growth arrest and DNA damage 45 (GADD45B) using HepaRG (AID 2283461); conditions: mRNA level, 48 h; actives raise or lower the signal
Procedure, shortened: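 Differentiated HepaRG cells, plated 48 h then switched to serum-free induction medium, were exposed 48 h in duplicate to eight half-log concentrations from 100 uM in 0.5% DMSO; mRNA quantified by qRT-PCR, normalized to ACTB/GAPDH/POLR2A, bidirectional fit versus DMSO.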

[14] = read-out: ABC Transporter (ABCC3), ABCC3 (gene 8714); experiment: LTEA_HepaRG_ABCC3: Life Technologies and Expression Analysis (LTEA) Assay for ABC Transporter (ABCC3) using HepaRG (AID 2283462); conditions: mRNA level, 48 h; actives raise or lower the signal
Procedure, shortened: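 HepaRG cells in serum-free induction medium were exposed for 48 h in duplicate to 8-point half-log concentrations topping at 100 uM in 0.5% DMSO. ABCC3 mRNA was measured by qRT-PCR normalized to ACTB, GAPDH and POLR2A, with bidirectional fitting versus DMSO.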

[15] = read-out: ABC Transporter (ABCB11), ABCB11 (gene 8647); experiment: LTEA_HepaRG_ABCB11: Life Technologies and Expression Analysis (LTEA) Assay for ABC Transporter (ABCB11) using HepaRG (AID 2283463); conditions: mRNA level, 48 h; actives raise or lower the signal
Procedure, shortened: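 Using HepaRG cultures held in 0.5% DMSO, chemicals were tested at half-log dilutions from 100 uM for 48 h. Induction or suppression of ABCB11 mRNA, normalized to ACTB, GAPDH and POLR2A, was fitted bidirectionally against vehicle.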

[16] = read-out: ABC Transporter (ABCC2), ABCC2 (gene 1244); experiment: LTEA_HepaRG_ABCC2: Life Technologies and Expression Analysis (LTEA) Assay for ABC Transporter (ABCC2) using HepaRG (AID 2283464); conditions: mRNA level, 48 h; actives raise or lower the signal
Procedure, shortened: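 HepaRG cells were plated 48 h, switched to serum-free induction medium, then exposed in duplicate for 48 h to 8 concentrations (top 100 uM, half-log steps, 0.5% DMSO). ABCC2 mRNA was measured by qRT-PCR normalized to ACTB/GAPDH/POLR2A; bidirectional fitting versus DMSO.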

[17] = read-out: Broad substrate specificity ATP-binding cassette transporter ABCG2 (Homo sapiens) (UniProt Q9UNQ0); experiment: LTEA_HepaRG_ABCG2: Life Technologies and Expression Analysis (LTEA) Assay for ABC Transporter (ABCG2) using HepaRG (AID 2283465); conditions: mRNA level, 48 h; actives raise or lower the signal
Procedure, shortened: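 Gene expression of ABCG2 in HepaRG liver cells is quantified by qRT-PCR following 48 h exposure across an eight-point series topping at 100 uM. Values come from bidirectional fitting relative to DMSO vehicle.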

[18] = read-out: ATP-citrate lyase (ACLY), ACLY (gene 47); experiment: LTEA_HepaRG_ACLY: Life Technologies and Expression Analysis (LTEA) Assay for ATP-citrate lyase (ACLY) using HepaRG (AID 2283466); conditions: mRNA level, 48 h; actives raise or lower the signal
Procedure, shortened: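 ACLY expression changes in human HepaRG liver cells are quantified by qRT-PCR after 48 h exposure to test chemicals (maximum 100 uM, half-log steps). Values are fitted in both directions relative to 0.5% DMSO vehicle.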

[19] = read-out: Forkhead box O1 (FOXO1), FOXO1 (gene 2308); experiment: LTEA_HepaRG_FOXO1: Life Technologies and Expression Analysis (LTEA) Assay for Forkhead box O1 (FOXO1) using HepaRG (AID 2283456); conditions: mRNA level, 48 h; actives raise or lower the signal
Procedure, shortened: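 Using one lot of HepaRG hepatic cells kept in 0.5% DMSO, the team applied test chemicals in duplicate, half-log dilutions from 100 uM, for 48 h. Expression, normalised to ACTB/GAPDH/POLR2A, was compared with vehicle in either direction.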

[20] = CEETOX_H295R_TESTO: CeeTox H295R High-throughput Steroidogenesis Assay for Testosterone (TESTO) (AID 2283457); conditions: actives raise or lower the signal
Procedure, shortened: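 H295R human adrenal cells in DMEM/F12 with ITS+ and Nu-Serum, exposed to chemicals for 48 h. Testosterone in medium measured by MTBE extraction, reverse-phase HPLC-MS/MS; bidirectional fit versus DMSO baseline. MTT viability checked in same wells.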

Measured: AC50

Sequence of Broad substrate specificity ATP-binding cassette transporter ABCG2 (Homo sapiens) (Q9UNQ0 whole entry, looked up): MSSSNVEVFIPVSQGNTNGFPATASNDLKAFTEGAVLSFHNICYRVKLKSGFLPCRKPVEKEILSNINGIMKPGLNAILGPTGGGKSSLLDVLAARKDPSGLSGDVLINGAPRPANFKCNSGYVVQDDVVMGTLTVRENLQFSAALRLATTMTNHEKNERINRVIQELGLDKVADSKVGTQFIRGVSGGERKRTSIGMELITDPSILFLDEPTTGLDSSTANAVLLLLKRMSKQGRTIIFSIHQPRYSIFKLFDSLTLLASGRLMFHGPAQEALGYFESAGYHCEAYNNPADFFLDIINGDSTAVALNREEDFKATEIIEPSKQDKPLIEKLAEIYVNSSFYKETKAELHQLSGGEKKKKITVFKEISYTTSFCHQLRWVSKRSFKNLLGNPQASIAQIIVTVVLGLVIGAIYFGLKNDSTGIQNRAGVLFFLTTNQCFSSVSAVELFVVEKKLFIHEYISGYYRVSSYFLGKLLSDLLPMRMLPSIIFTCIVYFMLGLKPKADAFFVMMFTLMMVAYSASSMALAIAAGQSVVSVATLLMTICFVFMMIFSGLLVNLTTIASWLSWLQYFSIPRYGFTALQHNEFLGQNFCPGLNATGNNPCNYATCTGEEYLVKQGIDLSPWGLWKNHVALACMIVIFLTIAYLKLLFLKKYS
Sequence of Fatty acid synthase (Homo sapiens) (P49327 whole entry, looked up): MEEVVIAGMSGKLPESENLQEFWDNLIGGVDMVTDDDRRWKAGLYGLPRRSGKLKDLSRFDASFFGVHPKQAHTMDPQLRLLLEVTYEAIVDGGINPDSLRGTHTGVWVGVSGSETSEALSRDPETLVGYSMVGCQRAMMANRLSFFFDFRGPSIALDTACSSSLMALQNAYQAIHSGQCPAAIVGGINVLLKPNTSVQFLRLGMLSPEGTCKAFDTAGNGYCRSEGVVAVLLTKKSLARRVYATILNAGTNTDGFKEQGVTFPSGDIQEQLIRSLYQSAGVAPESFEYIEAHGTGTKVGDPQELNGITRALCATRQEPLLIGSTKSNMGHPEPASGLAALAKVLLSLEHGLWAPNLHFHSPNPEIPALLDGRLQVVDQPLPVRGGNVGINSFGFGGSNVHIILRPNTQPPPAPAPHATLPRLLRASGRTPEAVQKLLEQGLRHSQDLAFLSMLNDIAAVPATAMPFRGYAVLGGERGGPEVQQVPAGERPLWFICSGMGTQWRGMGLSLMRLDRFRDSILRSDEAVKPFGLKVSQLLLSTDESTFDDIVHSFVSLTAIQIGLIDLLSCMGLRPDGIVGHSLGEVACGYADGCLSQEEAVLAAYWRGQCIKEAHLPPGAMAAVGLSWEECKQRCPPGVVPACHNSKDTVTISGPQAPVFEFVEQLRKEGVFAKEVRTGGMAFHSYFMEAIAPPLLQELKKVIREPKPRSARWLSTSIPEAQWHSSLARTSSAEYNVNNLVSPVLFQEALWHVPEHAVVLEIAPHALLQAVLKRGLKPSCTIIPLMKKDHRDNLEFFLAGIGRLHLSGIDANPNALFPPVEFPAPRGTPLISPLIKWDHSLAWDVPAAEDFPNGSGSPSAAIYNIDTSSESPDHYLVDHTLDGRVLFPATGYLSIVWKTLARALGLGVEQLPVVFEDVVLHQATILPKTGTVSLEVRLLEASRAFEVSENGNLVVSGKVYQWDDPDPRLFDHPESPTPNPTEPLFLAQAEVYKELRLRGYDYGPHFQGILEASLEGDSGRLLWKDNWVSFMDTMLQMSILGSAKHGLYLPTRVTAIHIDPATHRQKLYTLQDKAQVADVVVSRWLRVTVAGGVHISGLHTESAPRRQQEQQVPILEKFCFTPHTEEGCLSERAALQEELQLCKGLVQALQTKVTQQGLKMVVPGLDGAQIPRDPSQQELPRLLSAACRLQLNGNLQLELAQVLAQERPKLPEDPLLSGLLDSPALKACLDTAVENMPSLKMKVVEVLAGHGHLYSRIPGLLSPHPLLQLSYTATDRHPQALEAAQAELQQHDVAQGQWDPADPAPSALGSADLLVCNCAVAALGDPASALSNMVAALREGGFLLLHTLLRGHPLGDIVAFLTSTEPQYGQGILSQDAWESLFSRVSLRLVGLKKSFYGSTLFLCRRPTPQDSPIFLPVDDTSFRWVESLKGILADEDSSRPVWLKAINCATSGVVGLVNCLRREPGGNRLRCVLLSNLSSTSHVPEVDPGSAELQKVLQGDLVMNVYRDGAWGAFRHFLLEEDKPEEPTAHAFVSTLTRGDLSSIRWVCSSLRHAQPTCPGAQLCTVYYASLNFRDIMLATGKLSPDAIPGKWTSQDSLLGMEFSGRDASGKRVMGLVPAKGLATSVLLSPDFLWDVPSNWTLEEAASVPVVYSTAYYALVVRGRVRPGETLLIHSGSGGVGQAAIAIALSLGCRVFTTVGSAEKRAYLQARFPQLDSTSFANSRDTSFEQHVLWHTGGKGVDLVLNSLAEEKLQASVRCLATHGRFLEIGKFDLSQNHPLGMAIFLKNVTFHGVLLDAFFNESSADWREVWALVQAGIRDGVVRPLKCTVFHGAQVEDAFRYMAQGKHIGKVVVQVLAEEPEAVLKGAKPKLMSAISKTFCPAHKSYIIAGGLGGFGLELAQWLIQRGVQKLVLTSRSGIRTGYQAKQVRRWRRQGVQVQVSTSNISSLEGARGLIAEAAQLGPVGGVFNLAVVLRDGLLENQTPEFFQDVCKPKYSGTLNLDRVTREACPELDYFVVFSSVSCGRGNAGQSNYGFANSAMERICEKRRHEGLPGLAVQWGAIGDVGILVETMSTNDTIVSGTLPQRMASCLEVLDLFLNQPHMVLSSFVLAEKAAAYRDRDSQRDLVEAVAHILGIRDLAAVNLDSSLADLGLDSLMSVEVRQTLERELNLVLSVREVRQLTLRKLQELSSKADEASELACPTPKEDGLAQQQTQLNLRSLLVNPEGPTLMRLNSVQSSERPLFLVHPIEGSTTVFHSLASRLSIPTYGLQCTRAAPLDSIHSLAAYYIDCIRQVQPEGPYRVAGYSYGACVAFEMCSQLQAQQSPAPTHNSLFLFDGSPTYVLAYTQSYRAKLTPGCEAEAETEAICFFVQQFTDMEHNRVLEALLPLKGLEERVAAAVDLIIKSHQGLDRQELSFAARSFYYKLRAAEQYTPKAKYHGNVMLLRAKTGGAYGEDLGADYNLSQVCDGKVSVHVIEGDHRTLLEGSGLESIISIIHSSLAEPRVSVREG

CC(=O)NC1(c2cccc(F)c2)CCN(CC[C@@]2(c3ccc(Cl)c(Cl)c3)CN(c3ccccc3)C(=O)CO2)CC1
active: [1] 71.9 µM | [7] 13.1 µM | [8] 20 µM | [9] 56.1 µM | [12] 68.7 µM | [15] 20.8 µM | [16] 71.9 µM
not listed: [19] | [20]
inactive: all other assays above

CCc1nn(C2CCCCC2)c2cc(C3(C#N)CCC(C(=O)O)CC3)ccc12 (configuration not stated)
active: [1] 31.1 µM | [2] 85.1 µM | [4] 73.2 µM | [5] 19.5 µM | [6] 77.2 µM | [7] 83.7 µM | [8] 14.4 µM | [9] 8.95 µM | [10] 77.6 µM | [12] 12.4 µM | [15] 82.8 µM | [17] 13 µM | [18] 25.5 µM
inactive: [3] | [11] | [13] | [14] | [16]

CCCCCCCCCCCCN1CCCC1=O
not listed: [8] | [20]
inactive: all other assays above

CC(O)CO (configuration not stated)
not listed: [19] | [20]
inactive: all other assays above

CC(=O)CC(C)(C)O
not listed: [8] | [20]
inactive: all other assays above

C[C@@H]1C[C@H]2[C@@H]3CCC4=CC(=O)C=C[C@]4(C)[C@@]3(F)[C@@H](O)C[C@]2(C)[C@@]1(O)C(=O)COP(=O)(O)O
not listed: [8] | [20]
inactive: all other assays above

CCC(=C(c1ccc(O)cc1)c1ccc(OCCN(C)C)cc1)c1ccccc1
active: [9] 97.3 µM | [19] 82.6 µM | [14] 82.1 µM | [16] 86.1 µM
not listed: [8]
inactive: all other assays above
